Screens deposited in PubChem by several laboratories.
Rows were chosen to be rich in hits. Some 1.8% of all compounds tested hit in one or more screens of this group.
eIF4E-4G inh – eIF4E–eIF4G protein interaction inhibitors, primary screen, biochemical, uHTS, TR-FRET, eIF4GI fragment. AID 782, 2007. TR-FRET eIF4E-eIF4GI(517-606) binding, 2 h. actives 0.37% (n = 220,000). Eukaryotic translation initiation factor 4E (Mus musculus) + Eukaryotic translation …. inhibition, % at 21.7 µM;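 active = inhibition above about 30%, limit read from the data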;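 also: 0% = full FRET control wells and 100% = background wells lacking eIF4GI fragment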
Target sequence (P63073 whole entry, looked up, the tested form may be a part): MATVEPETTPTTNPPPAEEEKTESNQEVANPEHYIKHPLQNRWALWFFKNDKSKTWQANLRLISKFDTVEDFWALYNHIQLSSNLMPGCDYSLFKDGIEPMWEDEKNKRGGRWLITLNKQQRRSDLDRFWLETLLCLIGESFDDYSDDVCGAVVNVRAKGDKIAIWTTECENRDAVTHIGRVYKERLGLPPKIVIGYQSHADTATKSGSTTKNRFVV
Target sequence (Q04637 whole entry, looked up, the tested form may be a part): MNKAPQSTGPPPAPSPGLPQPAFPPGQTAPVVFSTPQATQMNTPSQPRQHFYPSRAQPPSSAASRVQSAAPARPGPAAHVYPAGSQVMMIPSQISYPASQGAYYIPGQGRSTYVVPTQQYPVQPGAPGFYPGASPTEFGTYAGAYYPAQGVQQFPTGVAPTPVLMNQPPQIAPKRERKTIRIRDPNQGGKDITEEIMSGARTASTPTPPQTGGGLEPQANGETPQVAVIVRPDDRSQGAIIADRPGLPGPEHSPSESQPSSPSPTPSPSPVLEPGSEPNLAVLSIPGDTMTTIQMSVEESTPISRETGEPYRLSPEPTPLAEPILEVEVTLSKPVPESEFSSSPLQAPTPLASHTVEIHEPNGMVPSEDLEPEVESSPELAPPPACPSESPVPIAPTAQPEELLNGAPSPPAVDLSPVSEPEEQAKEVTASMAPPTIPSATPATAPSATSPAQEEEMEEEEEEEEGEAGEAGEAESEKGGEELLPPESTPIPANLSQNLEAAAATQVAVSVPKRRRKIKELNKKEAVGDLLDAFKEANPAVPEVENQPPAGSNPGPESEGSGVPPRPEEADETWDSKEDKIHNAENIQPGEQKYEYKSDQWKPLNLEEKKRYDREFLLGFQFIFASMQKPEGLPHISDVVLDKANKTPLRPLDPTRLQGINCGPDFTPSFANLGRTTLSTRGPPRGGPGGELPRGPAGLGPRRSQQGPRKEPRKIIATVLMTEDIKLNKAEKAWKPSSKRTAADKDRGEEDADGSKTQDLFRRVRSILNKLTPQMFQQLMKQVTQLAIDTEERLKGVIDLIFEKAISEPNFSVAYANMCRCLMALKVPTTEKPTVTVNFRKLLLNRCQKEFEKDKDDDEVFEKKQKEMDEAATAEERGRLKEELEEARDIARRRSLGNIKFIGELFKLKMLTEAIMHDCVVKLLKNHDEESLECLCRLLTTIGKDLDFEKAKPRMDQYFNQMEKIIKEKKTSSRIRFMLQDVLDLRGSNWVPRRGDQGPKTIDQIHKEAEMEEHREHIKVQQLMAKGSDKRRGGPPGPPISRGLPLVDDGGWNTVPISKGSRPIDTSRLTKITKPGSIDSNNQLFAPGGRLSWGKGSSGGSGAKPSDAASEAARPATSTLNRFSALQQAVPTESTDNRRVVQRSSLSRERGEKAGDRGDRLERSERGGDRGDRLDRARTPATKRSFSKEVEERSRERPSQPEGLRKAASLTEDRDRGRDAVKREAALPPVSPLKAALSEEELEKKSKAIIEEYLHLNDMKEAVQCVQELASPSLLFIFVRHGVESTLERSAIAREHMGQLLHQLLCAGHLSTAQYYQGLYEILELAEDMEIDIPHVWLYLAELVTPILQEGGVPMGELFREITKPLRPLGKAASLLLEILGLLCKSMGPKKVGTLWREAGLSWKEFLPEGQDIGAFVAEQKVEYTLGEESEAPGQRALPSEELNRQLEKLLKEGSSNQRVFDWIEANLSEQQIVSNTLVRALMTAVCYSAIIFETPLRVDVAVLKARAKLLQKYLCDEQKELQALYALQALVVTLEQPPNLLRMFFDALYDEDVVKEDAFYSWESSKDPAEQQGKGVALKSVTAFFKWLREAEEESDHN
EP2 mod – EP2 receptor modulators, cAMP readout, primary screen, cell-based, HTRF cAMP, PGE2 stimulation | Prostaglandin E2 receptor EP2 subtype (Homo sapiens), P43116 | EP2-expressing cells, cAMP HTRF FRET, PGE2 co-stimulation | induction, % at 25 µM | actives 0.83% (n = 260,000);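 active = compounds whose cAMP rise, as percent of the full-agonist control response, exceeds 60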;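 also: rat C6 glioma line stably carrying human EP2 under a CMV promoter; the protocol text gives 20 µM as final concentration; 100% = response of wells given 1 µM PGE2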
PERK inh – block of dimerizer-induced PERK translation repression, primary screen, PERK inhibitor project, CHO PERK-DD cells, SEAP luminescence, HTS | Eukaryotic translation initiation factor 2-alpha kinase 3 (Homo sapiens), Q9NZJ5 | CHO PERK-DD fusion, SEAP luminescence translation reporter | inhibition, % at 5.6 µM | actives 0.17% (n = 220,000);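 active = inhibition above the mean inhibition of all tested compounds plus 3 SD, set separately per screening campaign, cut at about 2.9% in these data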;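 also: PERK kinase domain activated by AP20187 dimerizer at 100 nM; 0% = DMSO with dimerizer and 100% = rapamycin at 8.4 µM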
EP2 antag – human EP2 receptor antagonists, primary screen, TR-FRET cAMP, C6 glioma cells; Prostaglandin E2 receptor EP2 subtype (Homo sapiens), P43116; C6 glioma cells expressing human EP2; cells stimulated with saturating PGE2; inhibition, % at 25 µM; actives 0.52% (n = 260,000);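 active = percent inhibition above 40 after rounding to a whole number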;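 also: rat C6 glioma host cells with rolipram phosphodiesterase inhibitor present; the protocol text gives 20 µM as final concentration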
Numbers without * were called inactive; nt = no result shown; [ ] = remark or other dose.

SMILES | eIF4E-4G inh | EP2 mod | PERK inh | EP2 antag
COc1ccccc1NC(=S)NC1CC2CCC1C2 (centres undefined) | -8 | 7 | 1 | 6
CC1CC(C)CN(C(=O)C(C)N2CCC(N3CCCCC3)CC2)C1 (centres undefined) | nt | -7 | nt | 10
CC1=NOC(=O)/C1=C\c1ccc(-c2ccc(Cl)c(C(=O)O)c2)o1 | -1 | 13 | 0 | 7
FC(F)(F)c1cc(NC(=S)N2c3ccccc3-n3cccc3[C@H]2c2cccnc2)cc(C(F)(F)F)c1 | nt | -16 | nt | 44*
COc1ccc(NC(=O)CSc2nc(O)cc(=O)[nH]2)c(OC)c1 | 96* | -14 | 0 | 1
CCOc1ccc2nc3c(cc2c1)CN(Cc1ccco1)C(=O)C(C)O3 (centres undefined) | nt | -53 | nt | nt
Cc1nn(-c2cc(C)c3ccccc3n2)c2c1CCC2 | -3 | 64* | 1 | 0
N=C1[C@H](O)[C@]2(I)c3ccccc3N3C(=N)[C@H](O)[C@@H]4c5ccccc5N1[C@@H]4[C@@H]32 | nt | 7 | nt | 68*
Cc1ccc(CN2C(=O)N/C(=C\c3ccc(-c4ccc(C(=O)O)cc4C)o3)C2=O)cc1 | 10 | -31 | 0 | 9
CCC(C)Nc1nc(-c2cccnc2)nc2ccccc12 (centres undefined) | nt | 20 | nt | 7
Cc1cc(C)c2cc(CN(Cc3cccs3)Cc3nnnn3CCc3ccccc3)c(=O)[nH]c2c1 | nt | 63* | nt | 10
N=C(N)c1ccc(-c2ccc(-c3ccc(C(=N)N)cc3)o2)cc1 | nt | -11 | nt | 52*
O=C1c2ccccc2C(O)(O)[C@@]1(O)[C@]1(O)C(=O)c2ccccc2C1(O)O | nt | -41 | nt | 73*
O=C(Nc1nccs1)c1ccc(I)cc1 | nt | -57 | nt | 9
O=C(c1cnn2cccnc12)N1CC[C@@H](c2ccccc2)[C@H](O)C1 | nt | -17 | nt | nt
COc1ccc(N=c2oc3ccccc3cc2C(=O)NCc2ccco2)cc1 | nt | 78* | nt | 11
Cc1ccc2c(c1)N(Cc1ccccn1)C(=O)C(C)O2 (centres undefined) | 7 | 11 | 0 | 6
CCCn1c(-c2ccccc2N)n[nH]c1=S | nt | -1 | nt | 12
CCOc1ccc(-c2csc3ncn(C(C)C(=O)OC)c(=O)c23)cc1 (centres undefined) | nt | -5 | nt | 3
COc1ccc(OC)c2[nH]c(C(=O)N3C4CCC3CC(c3ccc(F)cc3)C4)cc12 (centres undefined) | nt | -8 | nt | nt
CC(C)(C)c1ccc(O)c(CN(Cc2cc(C(C)(C)C)ccc2O)c2ccccc2)c1 | nt | 5 | nt | 55*
CCOC(=O)C(=O)Nc1sc(C(=O)Nc2ccc(C)c(Cl)c2)c(C)c1C(=O)OC | nt | 1 | nt | 8
Cc1ccc2[nH]c(=O)c(C(c3nnnn3Cc3ccccc3)N3CCc4ccccc43)cc2c1 (centres undefined) | -25 | 28 | 0 | 3
O=C(O)CCCN1C(=O)/C(=C/C=C/c2ccco2)SC1=S | 32* | 74* | 0 | 11
CCc1ccc2[nH]c(=O)c(C(c3nnnn3Cc3ccco3)N3CCC(C)CC3)cc2c1 (centres undefined) | 11 | 61* | 0 | 3
SMILES | eIF4E-4G inh | EP2 mod | PERK inh | EP2 antag
COC(=O)CSc1nnc2n(C3CCCCC3)c(=O)c3c4c(sc3n12)CCCC4 | 9 | 31 | -1 | 15
S=c1[nH]nc(C2CCCCC2)n1/N=C/c1ccc(Br)s1 | -2 | 63* | 1 | 7
Cc1csc2nc(CNC(=O)CCC(=O)O)cn12 | -1 | 14 | 3.4* | 10
Nc1ccc(-c2nn3cnnc3s2)cc1 | nt | -29 | nt | 9
O=C(O)c1cc(-c2ccccc2)n(-c2ccccc2C(=O)O)n1 | 42* | 8 | 1 | 1
Cc1cc2nc3c(=O)[nH]c(=O)[nH]c3nc2c([N+](=O)[O-])c1N | 50* | -15 | 1 | 7
COC(=O)Cc1n[nH]c(=O)c2ccccc12 | -1 | 32 | 3.5* | -11
N#Cc1nc(-c2ccc(OCc3ccccc3)cc2)oc1NCCCn1ccnc1 | -6 | -57 | 1 | 40*
c1ccc(-c2nnc(CN3CCN(C(c4ccccc4)c4ccccc4)CC3)o2)cc1 | 1 | 61* | 0 | 10
CC(=O)c1cccc(NC(=O)CSc2nc(-c3ccco3)cc(C(F)(F)F)n2)c1 | nt | -75 | nt | 9
O=C(Nc1ccc(CN2CCOCC2)cc1)c1ccc(-c2cc(Cl)ccc2Cl)o1 | 2 | -39 | -1 | 59*
Cc1ccc(OCc2nc(-c3ccccn3)n[nH]2)cc1 | 34*[fluorescence artefact?] | 5 | 0 | 11
CNC(=O)COc1ccc(S(=O)(=O)Nc2ccc(C)cc2)cc1 | -1 | -22 | 1 | 9
COC(=O)c1c(NC(=O)c2ccccc2C)sc(C(=O)Nc2cccc(OC)c2)c1C | nt | 34 | nt | 19
Cc1nn(CC(=O)NCCN(C(C)C)C(C)C)c(=O)c2cc3sccc3n12 | nt | 12 | nt | nt
Cc1ccc2nc3cc([N+](=O)[O-])cc([N+](=O)[O-])c3cc2c1 | 5 | -68 | 0 | 7
O=C(Nc1ccccc1N1CCCCC1)c1cccnc1 | nt | 13 | nt | 12
COC(=O)c1ccc(=O)c2nc3/c(=C/O)c(O)cc(=O)c3[nH]c12 | 55* | 21 | 0 | 15
COc1ccc(CCNC(=O)c2ccc(-c3ccc([N+](=O)[O-])cc3Cl)o2)cc1OC | 4 | -10 | -1 | 14
O=C1c2ccccc2-n2c1nc1ccccc1c2=O | 3 | -25 | 1 | 54*
O=C(c1ccco1)N(Cc1ccc([N+](=O)[O-])cc1)c1ccc(Br)cc1 | -1 | 48 | 0 | 6
O=c1c(C=Nc2ccc(Cl)cc2)c[nH]n1-c1cccc(Cl)n1 | 9 | -11 | 1 | 9
CCOC(=O)Cc1n[nH]c(=O)c2ccccc12 | 1 | 4 | 1 | 7
Cc1cccc(/N=C/c2c(O)cc(C)oc2=O)n1 | -2 | -2 | 1 | 15
COC(=O)c1sc2nc3c(c(-c4cccs4)c2c1N)CCCC3 | 6 | 64* | 0 | 10
SMILES | eIF4E-4G inh | EP2 mod | PERK inh | EP2 antag
Nc1[nH]c(=S)[nH]c(=O)c1N=Nc1c(Br)cc(S(N)(=O)=O)cc1Br | nt | 3 | nt | 51*
CN(C1=C(N2CCCCC2)C(=O)c2ccccc2C1=O)c1ccccc1 | -13 | 64* | 0 | 7
C=CCn1c(-c2ccc(OC)cc2)nc2ccccc21 | -16 | 8 | 1 | 9
CC(C(=O)Nc1ccccc1-c1ccccc1)N1CCN(C(=O)c2ccccc2)CC1 (centres undefined) | -2 | 1 | -1 | 9
CN(C)S(=O)(=O)c1ccc(S(=O)(=O)N(C)CC2COc3ccccc3O2)cc1 (centres undefined) | nt | -28 | nt | 9
O=c1c2ccccc2sn1-c1cc(S(=O)(=O)N2CCOCC2)ccc1N1CCOCC1 | 71* | -39 | -1 | 11
